Measured values: PubChem BioAssay AID652105 (National Center for Advancing Translational Sciences (NCATS), 2013)
The campaign covered roughly 330,000 compounds. About 4,100 (1.2%) were called active. Another 2% or so got no clear call; they are omitted. The calls were made as follows: active = max response of -50% or lower; inconclusive = between -30% and -50%; inactive = -30% or higher. Only a selection was taken, and actives are over-represented in it overall.

Biological target: Phosphatidylinositol 5-phosphate 4-kinase type-2 alpha (Homo sapiens) (UniProt P48426)
Sequence (P48426 whole entry, looked up): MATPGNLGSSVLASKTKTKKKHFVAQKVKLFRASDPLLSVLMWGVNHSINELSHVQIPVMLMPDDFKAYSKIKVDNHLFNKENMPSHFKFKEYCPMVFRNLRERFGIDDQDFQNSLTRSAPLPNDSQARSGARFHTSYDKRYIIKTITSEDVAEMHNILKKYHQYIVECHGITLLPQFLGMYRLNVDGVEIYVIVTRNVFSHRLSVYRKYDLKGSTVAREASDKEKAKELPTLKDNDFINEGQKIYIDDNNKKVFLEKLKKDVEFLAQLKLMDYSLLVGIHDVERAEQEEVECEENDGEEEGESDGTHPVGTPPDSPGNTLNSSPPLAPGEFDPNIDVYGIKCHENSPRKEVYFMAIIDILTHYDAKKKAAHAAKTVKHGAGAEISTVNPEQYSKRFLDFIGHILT
Test: qHTS for Inhibitors of phosphatidylinositol 5-phosphate 4-kinase (PI5P4K); also: value at the top dose of about 77 µM
Conditions: PI5P4Kalpha enzyme, ADP-Glo luminescence, 60 min; stronger effect = lower value
Procedure, shortened: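 Quantitative HTS of the MLSMR library against PI5P4Kalpha with substrate. ATP added last at 5 microM final; room temperature, 60 minutes. Remaining ATP depleted, ADP converted and read as luminescence.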
% is scaled to controls: 0 for no effect and ±100 for the full control effect.

| Structure (SMILES) | max response |
| --- | --- |
| C[N+](C)(CCCCCC[N+](C)(C)CCCN1C(=O)c2cccc3cccc(c23)C1=O)CCCN1C(=O)c2cccc3cccc(c23)C1=O | -72.8% (active) |
| Cc1ccc(S(=O)(=O)N2CCC(=O)N([C@H](COCc3ccccc3)C(C)C)CC2)cc1 | -1.43% (inactive) |
| COc1cc(OC)c(C(=O)NNC(=O)c2ccc(NS(=O)(=O)c3cccs3)cc2)cc1OC | -9.62% (inactive) |
| COC(=O)C1(C(=O)OC)C[C@H](c2ccccc2)N(Cc2ccccc2OC)[C@@H]1c1ccccc1 | 15.9% (inactive) |
| O=C(NCc1ccccc1)C1c2ccccc2OCC(=O)N1CCCN1CCOCC1 (stereo not given) | 0.215% (inactive) |
| O=C(O)c1cc([N+](=O)[O-])c(Nc2cccc3ccccc23)c([N+](=O)[O-])c1 | -64.5% (active) |
| COc1ccc(NC(=O)C(c2ccncc2)n2c(=O)c(-c3cc4ccccc4[nH]3)nc3ccccc32)cc1 (stereo not given) | 0.0077% (inactive) |
| Cc1nn(CC(=O)N/N=C/c2ccc(F)cc2)c(C)c1[N+](=O)[O-] | -2.33% (inactive) |
| COc1cccc2c1C(=O)c1c(O)c3c(c(O)c1C2=O)CC(O)(C(C)=NNC(=O)c1ccc(Cl)c(Cl)c1)CC3OC1CC(N)C(O)C(C)O1 (stereo not given) | -61.1% (active) |
| CC(C)NC(=O)C1(C)CCCCN1Cc1cccc(C(F)(F)F)c1 (stereo not given) | 22.3% (inactive) |
| CC(=O)Nc1cccc(-c2ccnc3c2CC(C)(C(=O)NCc2ccccc2)O3)c1 (stereo not given) | 0.0166% (inactive) |
| O=C1Nc2cc(C(=O)N3CCC(N4CCCCC4)CC3)ccc2S/C1=C\c1ccccc1 | -1.98% (inactive) |
| CCCCNC(=O)C[C@@H]1C[C@@]2(C(=O)OC)CC(C)(C)CC=C2N(Cc2ccco2)C1=O | 4.39% (inactive) |
| Cc1ccc(/C([O-])=C(/C(=S)NCc2ccco2)[n+]2ccccc2)cc1[N+](=O)[O-] | -51.3% (active) |
| CCCCN(C=O)c1c(CC)nc2c(OCCC3CCCCC3)cccn12 | -11.5% (inactive) |
| COc1cccc(/C=C2\SC(=S)N(CCCC(=O)N3CCOCC3)C2=O)c1 | 1.86% (inactive) |
| Nc1ccc2nc3c(=O)[nH]c(=S)[nH]c3nc2c1 | -105% (active) |
| CNc1cnc(-c2cc(OC)c(OC)c(OC)c2)cn1 | 1.71% (inactive) |
| COc1ccc(-c2nc3ccc(Br)cn3c2Cc2ccc(C)cc2)cc1OC | -8.6% (inactive) |
| COc1ccc(S(=O)(=O)Nc2ccc3c(c2)OCO3)cc1Cl | -4.52% (inactive) |
| CS(=O)(=O)c1ccc2nc(NC(=O)c3ccc(Cl)nc3)sc2c1 | -8.02% (inactive) |
| CC1(C)OC(=O)C2=C(C[C@@H](C3CCCCC3)O[C@@H]2c2ccc(Cl)cc2)O1 | 10.9% (inactive) |

| Structure (SMILES) | max response |
| --- | --- |
| COc1cccc(-c2cnc3c(NC(C)=O)cc(-c4cc(F)ccc4OC)cn23)c1 | 0.465% (inactive) |
| CCCNC(=O)C1(C)CCN(Cc2csc(-c3ccc(Cl)cc3)n2)C1 (stereo not given) | -11.7% (inactive) |
| c1ccc(-c2cc(-c3ccccc3)[nH]n2)cc1 | -6.2% (inactive) |
| O=C(NN=Cc1ccc(N2CCOCC2)cc1)c1cc2ccccc2cc1O | -58.2% (active) |
| NNc1cccc(C=Cc2ccccc2)cc1=O | -74.4% (active) |
| CCCCC(=O)N(C)c1c(CC)nc2c(OCc3ccc(S(C)(=O)=O)cc3)cccn12 | -1.42% (inactive) |
| CCCCc1c(-c2ccc(Br)cc2)ncn1CCc1ccccc1OC | 11.5% (inactive) |
| CC(=O)c1ccc(Nc2nc(C(N)c3ccccc3Cl)cs2)cc1 (stereo not given) | 1.57% (inactive) |
| COc1ccc(N(C(=O)c2cccnc2)S(=O)(=O)c2ccc(OC)c(OC)c2)cc1 | 0.0951% (inactive) |
| O=S1(=O)CC(N2CCN(CCO)CC2)CN1Cc1cn(Cc2ccc(Cl)cc2)nn1 (stereo not given) | -1.75% (inactive) |
| Cc1ccc(C(=O)N2CCCc3ccccc32)c(Cl)c1 | 0.412% (inactive) |
| Cc1cccc(C)c1-n1nnnc1C1(C)CCC(=O)N1CCOc1ccccc1 (stereo not given) | 6.34% (inactive) |
| CCn1c(COc2c(C)cccc2C)nnc1SCc1nc2ccccc2c(=O)[nH]1 | -1.01% (inactive) |
| CN(C)C(=O)c1cccc(-c2cnc3c(NC=O)cc(-c4ccc(C(=O)N5CCOCC5)cc4)cn23)c1 | -13.4% (inactive) |
| CCOc1ccc2nc(N(CCN(C)C)C(=O)c3ccc4ccccc4c3)sc2c1 | -3.3% (inactive) |
| S=c1[nH]nc(NCCc2ccccc2)s1 | -73.1% (active) |
| COc1ccc(-c2cc3nc(NCCOc4ccccc4)ccn3n2)cc1 | 23.5% (inactive) |
| CC(C)Cc1ccc(-c2cc3nc(NCc4cccc(Cl)c4)ccn3n2)cc1 | 47.1% (inactive) |
| CC(CNC(=O)c1ccc(Br)o1)NC(=O)c1ccc(Br)o1 (stereo not given) | -54.6% (active) |
| O=C1OCCOC2CCCc3oc(-c4ccccc4)c1c32 (stereo not given) | -3.14% (inactive) |
| CCN(CC)c1ccc(C(=O)N/N=C/c2ccc(N3CCOCC3)cc2)cc1 | -1.97% (inactive) |
| Cc1nn(CC(=O)Nc2ccc(F)cc2)c(=O)c2ccccc12 | -3.79% (inactive) |

| Structure (SMILES) | max response |
| --- | --- |
| Cc1ccc(/C=C/C(=O)Nc2cc(S(=O)(=O)N3CCCCCC3)ccc2OCC(F)(F)F)o1 | 2.97% (inactive) |
| CCCCCCCCN1C(=O)[C@H](CC(=O)NCc2cccc3ccccc23)C[C@@]2(C(=O)OC)CCCCC=C12 | 22.3% (inactive) |
| Cc1ccc(N=Cc2c(O)cc(C)oc2=O)c(C)c1 | -7.86% (inactive) |
| COc1ccc(Br)c(Cn2c(C)c(C(=O)NCc3cccs3)sc2=O)c1 | 0.248% (inactive) |
| CC(=O)Oc1ccc(Cn2c(C)c(C(=O)NCc3ccc(C#N)cc3)sc2=O)cc1 | 2.41% (inactive) |
| Clc1ccccc1Nc1nc(NCc2cccs2)nc2ccsc12 | -4.54% (inactive) |
| CC(C)C[C@H]1CNC(=S)N1C[C@H]1CCCN1C[C@H](Cc1ccc(O)cc1)N1C[C@H](Cc2ccc(O)cc2)N(CC2CCCCC2)C1=S | -6.15% (inactive) |
| CCOc1ccc(NC(=O)c2ccc(NC(=O)COC(=O)c3ccc(NC(=O)CC#N)cc3)cc2)cc1 | -67.8% (active) |
| CC(C)N(Cc1nnc(-c2ccccc2Br)o1)C(=O)c1cc(Cl)nc2ccccc12 | 9.3% (inactive) |
| CCCOc1ccc(C2C(C(=O)c3ccc(C)o3)=C(O)C(=O)N2CCCn2ccnc2)cc1 (stereo not given) | -23% (inactive) |
| NC(c1csc(NC(=O)Nc2cccc(C(F)(F)F)c2)n1)C1CCCCC1 (stereo not given) | 10.5% (inactive) |
| CCOC(=O)[C@]12CCCC=C1N(CCC1=CCCCC1)C(=O)[C@H](CC(=O)N1CCSCC1)C2 | -1.78% (inactive) |
| O=C(NCc1cccnc1)c1cc(C2CCCN(C(=O)CCCc3ccccc3)C2)on1 (stereo not given) | 1.02% (inactive) |
| O=C(NC(c1ccc(-c2ccccc2)cc1)c1cnccn1)C1CCN(CCOc2ccc(Cl)cc2Cl)CC1 (stereo not given) | 31% (inactive) |
| COc1ccc(-c2ccc(C(=O)NC(C)C)c3occc23)c(C)c1 | 4% (inactive) |
| COc1cc(OC)cc(-c2nnc(SCC(=O)Nc3ccc(C(=O)O)cc3)s2)c1 | -16.4% (inactive) |
| O=S1(=O)CC(N2CCN(Cc3ccccc3F)CC2)CN1Cc1cn(Cc2cccc(C(F)(F)F)c2)nn1 (stereo not given) | 4.9% (inactive) |
| CCCc1ccc(C(O)c2ncc(-c3cccc(OC)c3)[nH]2)cc1 (stereo not given) | 14% (inactive) |
| Cc1ccc(NC2(C#N)C(=O)Nc3ccccc32)cc1 (stereo not given) | -2.41% (inactive) |
| Fc1ccccc1/C=N/n1c(-c2cccnc2)n[nH]c1=S | 5.87% (inactive) |
| O=C1c2ccccc2S(=O)(=O)c2cc(N3CCN(c4ccccn4)CC3)ccc21 | 1.24% (inactive) |
| C=CCN1C=C2C(=O)C(C)(OC(=O)CCc3ccccc3)C(=O)C=C2C=C1c1ccc(C#N)cc1 (stereo not given) | -25.6% (inactive) |

| Structure (SMILES) | max response |
| --- | --- |
| O=C(O)c1ccc2c(=O)n3c(nc2c1)/C(=C/c1ccc(OC(F)F)cc1OC(F)F)CC3 | -50.1% (active) |
| N#Cc1c(N2CCCCC2)nc(N)c2c(N)nc(SCC(=O)O)cc12 | -86.9% (active) |
| COc1ccc(C2CC(c3ccc([N+](=O)[O-])cc3)=NN2C(C)=O)cc1 (stereo not given) | 0.372% (inactive) |
| O=C(c1cc(-c2ccco2)nc2ccccc12)N(Cc1nnc(-c2ccc(Cl)cc2)o1)C1CC1 | -72.6% (active) |
| COc1ccc([C@H]2CC(=O)C[C@@H](CCn3cc(CC4CCCC4)nn3)O2)cc1 | 9.59% (inactive) |
| OC[C@@H]1CN(C2CCCC2)C[C@H](n2cnc3c(NC4CCC4)ncnc32)O1 | -2.43% (inactive) |
| CC(C)c1ccc(CC(=O)N2CCC2(C)C(=O)NS(=O)(=O)c2ccc(C(C)(C)C)cc2)cc1 (stereo not given) | 3.85% (inactive) |
| O=C(NC(Cc1ccccc1)C(=O)N1CCCC(C(F)(F)F)C1)c1ccccc1 (stereo not given) | 11.8% (inactive) |
| CC1=C(C(=O)N2CCOCC2)CC(CC(=O)NCCCN(C)C)C(=O)N1Cc1ccc(C(C)(C)C)cc1 (stereo not given) | 1.54% (inactive) |
| Cc1cccc(N2CCN(c3ccc(NC(=O)/C=C\C(=O)O)cc3)CC2)c1 | -9.89% (inactive) |
| CCOc1ccc(-n2c(O)c(/C=N/Nc3nnc(C)c(=O)[nH]3)c3ccccc3c2=O)cc1 | -64% (active) |
| COCCNC(=O)C1CCCN(Cc2ccccc2Cl)CC1 (stereo not given) | 0.686% (inactive) |
| S=c1[nH]nc(COc2ccccc2)n1-c1ccccc1 | 2.36% (inactive) |
| Cc1ccc(CSCC(=O)N(C)CC(=O)Nc2cccc(F)c2)cc1 | 4.92% (inactive) |
| O=C1NC[C@@H](CCCCN2CCN(CCc3ccc(O)cc3)C(=O)C2=O)N(CC2CCCCC2)C1=O | -1.17% (inactive) |
| O=C(N/N=C/c1ccc(Cl)cc1)c1nc2ccc([N+](=O)[O-])cc2c(=O)[nH]1 | -60.4% (active) |
| O=C1CSC(=S)N1c1ccc(O)cc1 | -3.72% (inactive) |
| COc1cccc(-c2cc(NC(C)=O)c3ncc(-c4cccc(C(C)=O)c4)n3c2)c1 | -0.237% (inactive) |
| CCc1cc(-c2nnn(CCC3COCCO3)c2CC)ccc1-c1cn(Cc2ccc3ccccc3c2)nn1 (stereo not given) | 10.5% (inactive) |
